High-throughput results: PubChem BioAssay, The Scripps Research Institute Molecular Screening Center
Sampled rows, rich in hits. Any-hit rate of the full collection: about 3.4%.
GPR151 ag: activates the human receptor GPR151; Q8TDV0; PathHunter beta-arrestin GPR151 cells, luminescence; activation, % at 11.2 µM; 650,000 tested, 1% active; AID 1508602; in the data active means activation above about 4.9%;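 further: 0% = median of compound wells and 100% = cells with positive control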
TEAD-YAP block: TEAD-YAP interaction inhibition; HEK-TIYL cells, TEAD-Gal4/YAP UAS-luciferase luminescence; inhibition, % at 9.12 µM; 640,000 tested, 1.4% active; AID 1259422; in the data active means inhibition above about 32%;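 further: 0% = median of test compound wells and 100% = reference inhibitor wells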
MITF primary: human MITF inhibition, primary screen | 650,000 tested, 0.91% active | AID 1259374 | inhibition, % at 2.6 µM | AlphaScreen MITF homodimerization, bead proximity signal; in the data active means inhibition above about 50%;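 further: 0% = vehicle wells with protein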
Target sequence (O75030 whole entry, looked up): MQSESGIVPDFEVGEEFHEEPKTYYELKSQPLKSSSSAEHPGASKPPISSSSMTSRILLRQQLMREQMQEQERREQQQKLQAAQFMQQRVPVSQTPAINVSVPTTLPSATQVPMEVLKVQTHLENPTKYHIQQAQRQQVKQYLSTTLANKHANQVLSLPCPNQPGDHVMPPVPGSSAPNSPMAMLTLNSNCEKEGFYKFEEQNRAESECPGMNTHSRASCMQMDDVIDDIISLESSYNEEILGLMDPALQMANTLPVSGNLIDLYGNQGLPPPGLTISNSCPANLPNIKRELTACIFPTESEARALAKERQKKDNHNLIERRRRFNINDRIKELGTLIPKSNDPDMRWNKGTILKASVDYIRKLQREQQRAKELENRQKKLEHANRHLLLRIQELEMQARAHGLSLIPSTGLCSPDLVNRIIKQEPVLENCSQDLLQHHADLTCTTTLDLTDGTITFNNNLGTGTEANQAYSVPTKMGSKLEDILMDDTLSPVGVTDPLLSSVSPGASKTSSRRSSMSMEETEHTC
FBW7 activator: activators of human E3 ligase FBW7; Q969H0; AlphaScreen FBW7–phospho-cyclin E peptide binding, activator screen; normalized activity (activation), % at 26.1 µM; 650,000 tested, 0.13% active; in the data active means normalized activity above about 1.9%;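 further: purified mutant Fbw7 with reduced substrate affinity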
* = called active by the depositor; . = no result shown; ! = not active in a repeat.

SMILES	GPR151 ag	TEAD-YAP block	MITF primary	FBW7 activator
Cc1cccc(Cc2c(C)nc3c(C(=O)N4CCN(c5cc(C)ccc5C)CC4)cnn3c2C)c1	0	5	-5	0
COc1ccccc1C(=O)Nc1ccnn1C1CCN(Cc2cccc(C(C)=O)c2)CC1	1	-7	-3	0
COc1cccc(C2c3c(oc4ccc(C)cc4c3=O)C(=O)N2CCN2CCOCC2)c1 (stereo unspecified)	1	-18	-6	0
CCn1c(-c2ccc(Cl)cc2)csc1=Nc1cc(OC)c(Cl)cc1OC	2	35*	6	0
COc1cccc(CNC(=O)Nc2ccc(-c3cn[nH]c3)cc2N(C)CCO)c1	-1	54*	40	0
COCc1cc(C)c2c(N)c(C(=O)c3ccc(Cl)cc3Cl)sc2n1	1	-4	5	0
CC(C)C(C(=O)Nc1ccc(S(=O)(=O)N(C)C)cc1)c1ccc(Cl)cc1 (stereo unspecified)	-2	.	.	.
c1ccc(-n2cnc3c(NC4CC4)nc(Nc4ccc(N5CCOCC5)cc4)nc32)cc1	1	33*	7	0
COc1ccc2c(c1)c(C)c(C)n2CCc1ccc(C)nc1	-2	50*	-6	0
CCCCC(C(=O)Nc1ccc(F)cc1)N1C(=O)c2cc(Cl)c(Cl)cc2C1=O (stereo unspecified)	1	-1	8	0
CCOC(=O)c1ccc(N2NC(=O)/C(=C/c3ccc([N+](=O)[O-])o3)C2=O)cc1	0	16	66*	0
O=C(Nc1ccc(Oc2ccccc2)cc1)c1ccc(F)c(S(=O)(=O)N2CCCCC2)c1	0	37*	5	0
COc1cccc(S(=O)(=O)NCc2ccc(C(=O)Nc3cccnc3)cc2)c1	0	50*	12	0
CCOC(=O)c1c(NC(=O)C(C)Sc2nnc(CNC(=O)c3cc(OC)cc(OC)c3)n2Cc2ccccc2)sc2c1CCC2 (stereo unspecified)	-1	-11	-8	0
OC1CCN(c2ncn(-c3ccc(Nc4nccc(-c5cc(F)cc(N6CCOCC6)c5)n4)cc3)n2)CC1	1	91*	0	0
O=[N+]([O-])c1ccc(Nc2nccs2)c([N+](=O)[O-])c1	-1	59*	5	0
CC(C)(C)C(=O)NC1CCN(Cc2nnnn2Cc2ccco2)CC1	-5	71*	-1	0
Cc1cccc(CN2CCN(C3CCCCCC3)CC2)c1	0	-4	50	0
Oc1c(C(Nc2nccs2)c2cccnc2)ccc2cccnc12 (stereo unspecified)	1	67*	89*	0
Cc1sc2nc(C3CCCN(C(=O)c4ccco4)C3)[nH]c(=O)c2c1C (stereo unspecified)	-1	-31	12	0
c1cc(Nc2nc(NCCN3CCOCC3)c3ncn(-c4ccsc4)c3n2)ncn1	0	37*	11	0
CC(C)CCNS(=O)(=O)c1ccc(Oc2ccc(S(=O)(=O)NCCC(C)C)cc2)cc1	0	33*	10	1
Clc1ccccc1-c1nc(N2CCOCC2)c2ccccc2n1	1	-3	6	2.6*
CCCCOc1ccc(N2C(N)=NC(N)=NC2(C)C)cc1	0	37*	3	0
CCCC(=O)NC(c1ccc(F)cc1)c1ccc2cccnc2c1O (stereo unspecified)	-1	86*	31	-1
SMILES	GPR151 ag	TEAD-YAP block	MITF primary	FBW7 activator
COc1cccc(C(=O)NC2(C(F)(F)F)NC(=O)N(c3ccc(C)c(C)c3)C2=O)c1 (stereo unspecified)	1	8	-7	0
CC(=O)NC(NC(C)=O)c1ccc(F)cc1	0	0	-4	1
CSc1ccc(C=C2C(=O)c3ccccc3C2=O)cc1	0	6	0	0
COc1ccc(CCNC(=O)c2cccc(NS(=O)(=O)c3ccc(C)cc3)c2)cc1OC	0	-1	15	0
COc1ccc(/C=N/NC(=O)c2cc(O)c(O)c(O)c2)cc1Cn1cnc([N+](=O)[O-])n1	-1	5	97*	0
COc1ccc(N2Cc3ccccc3C2=O)cc1	-8	66*	6	0
O=C(CSc1ncccc1C(=O)O)c1ccc2ccccc2c1	0	-13	6	0
O=[N+]([O-])c1cc(CN2CCN(c3ccccc3)CC2)c(O)c2ncccc12	0	48*	61*	-1
Oc1ccc(/C=N/Nc2nn[nH]n2)cc1O	2	-5	52*	-1
COc1ccc(C(=O)N2CCN(Cc3cccc(F)c3)CC2)cc1	-1	-11	46	0
CCn1c(O)c(/C=C2\C=Nc3ccc(Br)cc32)sc1=O	1	-9	15	0
COC1(OC)N=C(N)C2(C#N)C(c3ccc4c(c3)OCO4)C12C#N (stereo unspecified)	2	6	48	0
COc1ccc2[nH]c(=O)c(CN(Cc3ccco3)C(=O)Nc3ccccc3OC)cc2c1	-1	-4	8	0
CC(C)(C)NS(=O)(=O)c1cc(Cl)ccc1Cl	0	0	8	0
O=C(N/N=C\c1ccc(O)cc1)c1ccccn1	-7	42*	6	0
CNc1nc2cc([N+](=O)[O-])c([N+](=O)[O-])cc2nc1NC	0	57*	9	0
COc1ccc(/C=C2/SC(=N)N(c3cc(C)ccc3C)C2=O)cc1	2	38*	8	0
C=Cc1ccc(Cn2c(C)c(CNCc3ccc(OC)cc3)c(C(=O)O)c2C)cc1	1	20	27	0
CCC(=O)N(/C=C1\Sc2ccccc2C1=O)c1ccccc1OC	1	83*	-2	0
CCOC(=O)c1c(C)oc2ccc(N(C(=O)c3ccncc3)S(=O)(=O)c3ccccc3)cc12	1	8	7	0
COC(=O)c1ccc(N/C=C2/CCc3ccccc3C2=O)cc1	-6	68*	23	0
Cc1nnc(N2C(=O)C(=O)/C(=C(/O)c3ccc(Cl)cc3)C2c2cccc(Oc3ccccc3)c2)s1 (stereo unspecified)	1	-18	2	0
CC1=C(C(=O)N(C)C)C(c2ccccc2F)NC(=S)N1 (stereo unspecified)	1	2	8	0
CCOC(=O)C1Nc2c(ccc(C(=O)O)c2C)C2C=CCC12 (stereo unspecified)	1	13	66*	-1
O=C(Nc1nc(-c2c[nH]c3ccccc23)cs1)c1n[nH]c(=O)c2ccccc12	2	36*	-4	0
CCOC(=O)c1c(C)oc2c(Cl)cc(NS(=O)(=O)c3ccc(C)cc3)cc12	-1	6	5	0
O=C(CCCN1CC=C(n2c(=O)[nH]c3ccccc32)CC1)c1ccc(F)cc1	-1	-4	0	1.9*!
Cc1ccc(OCC(=O)Nc2ccccn2)cc1	-1	83*	3	0
COc1ccccc1C(NC(=O)C1CCCCC1)c1ccc2cccnc2c1O (stereo unspecified)	1	61*	8	-1
